F508del corr: F508del CFTR correction, initial screen, CFBE line, single point; CFBE cells, YFP halide quenching; stimulated with forskolin plus potentiator P3; % fluorescence drop versus neutral controls; AID 720511, 2013; activity (quench increase), % at 7.58 µM; actives 0.36% (n = 350,000);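 active = mean added fluorescence quench of at least 8% versus neutral control, with both replicates also reaching 8%; inconclusive = only one of the mean or replicate conditions met; inactive = mean below 8% and not both replicates reaching 8%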;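 also: cells transiently co-express mutant CFTR-F508del with the halide-sensitive YFP; corrector assay measuring rescue of mutant channel to the surface after 24 h compound exposure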
RAD52 anneal inh: RAD52 DNA annealing inhibitors, primary screen, biochemical, FRET, single point, set 2 | DNA repair protein RAD52 homolog (Homo sapiens), P43351 | recombinant RAD52 DNA annealing, FRET fluorescence | inhibition, % at 18.7 µM | actives 0.46% (n = 360,000) | AID 651710, 2012;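 active = every replicate showing at least 50% inhibition; inconclusive = mean inhibition at least 50% but not in every replicate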
Target sequence (P43351 whole entry, looked up): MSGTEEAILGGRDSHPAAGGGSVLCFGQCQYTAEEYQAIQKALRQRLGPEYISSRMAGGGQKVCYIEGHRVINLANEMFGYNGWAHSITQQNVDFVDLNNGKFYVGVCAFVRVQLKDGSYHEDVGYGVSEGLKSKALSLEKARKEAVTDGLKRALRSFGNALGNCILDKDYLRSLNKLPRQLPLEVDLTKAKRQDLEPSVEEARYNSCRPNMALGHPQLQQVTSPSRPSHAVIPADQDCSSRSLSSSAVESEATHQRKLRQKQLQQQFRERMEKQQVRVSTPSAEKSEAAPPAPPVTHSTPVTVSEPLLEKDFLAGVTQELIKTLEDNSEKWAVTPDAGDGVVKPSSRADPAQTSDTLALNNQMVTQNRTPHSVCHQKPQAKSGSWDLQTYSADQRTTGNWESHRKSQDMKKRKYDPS
dFosB act-1: activators of delta FosB homodimer, primary screen, biochemical, fluorescence polarization, TAMRA-CDK5 oligo, single point; activation, % at 25 µM; Protein FosB (Mus musculus), P13346; purified delta FosB; percent of positive-control signal above neutral wells; actives 0.99% (n = 340,000);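 active = mean activation above about 17%, with every replicate also reaching it, limit read from the data, passing the limit was not always enough; inconclusive = only one of the two conditions met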
Glyco luc inh: increase of ERlucT glycosylation luciferase signal, primary screen, N-linked glycosylation inhibitor project, D54 ERlucT cells, luminescence, set 2; D54 ERlucT glycosylation luciferase reporter, 24 h; percent of 100 nM tunicamycin response; actives 0.23% (n = 360,000); AID 588692, 2011; reporter increase, % at 12.5 µM;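 active = mean luciferase reporter signal, scaled so untreated is 0 and the glycosylation-blocking control 100, at or above a set limit in every replicate; inconclusive = mean reaches the limit but not every replicate does; inactive = mean below the limit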;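 also: luciferase carries N-glycosylation sites so blocking glycosylation raises the light; 0% = median of neutral control wells and 100% = median of 100 nM tunicamycin wells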
PvdQ acylase: P. aeruginosa PvdQ acylase inhibitors, primary screen, biochemical, fluorescence, plate reader and imaging, single point | actives 0.063% (n = 340,000) | purified PvdQ acylase | AID 488965, 2010 | inhibition, % at 10 µM; in the data active = inhibition above about 30%, passing the limit was not always enough; inconclusive = no clear call, values can overlap the other calls;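 also: 0% = vehicle neutral wells and 100% = reference inhibitor wells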
RAD54 inh: inhibitors of human RAD54 branch migration, primary screen, biochemical, fluorescence, single point | inhibition, % at 10.4 µM | RAD54 Holliday junction branch migration, FAM/BHQ fluorescence | actives 0.14% (n = 360,000) | AID 602329, 2012 | DNA repair and recombination protein RAD54-like (Homo sapiens), Q92698;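 active = mean normalized replicate activity at least 40 and at least half of replicates scoring 40 or more; inconclusive = only one of the two criteria met; inactive = mean below 40 and under half of replicates reaching 40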;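 also: 0% = median of neutral control wells and 100% = median of positive control wells; inhibitors cause a drop in the FAM fluorescence signal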
dFosB act-2: activators of mouse delta FosB DNA binding, confirmation, biochemical, fluorescence polarization, TAMRA-CDK5 oligo, cherry-picked samples; shares compounds with dFosB act-1; purified delta FosB; normalised: neutral wells 0, positive control 100; activation, % at 24.9 µM; 2,400 tested, under 10 active; AID 588690, 2011;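 active = highest replicate activation at or above 34% and every replicate reaching that threshold; inconclusive = meets only one of the two criteria; inactive = meets neither criterion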;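 also: higher polarization means more probe DNA bound by delta FosB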
The depositor's hits bear a star; i = inactive; ? = inconclusive; · = no result shown. The list is not random: actives were taken first. Their share in the collection is about 1.5%.

SMILES	F508del corr	RAD52 anneal inh	dFosB act-1	Glyco luc inh	PvdQ acylase	RAD54 inh	dFosB act-2
COc1ccccc1/C=N/NC(=O)c1cccc(OC(F)(F)C(F)F)c1	·	-13.6	-0.7	0.9	-13.3	·	·
COc1ccc2c3c([nH]c2c1)[C@H](CO)N(C(=O)Cc1ccccc1)CC31CN(C(=O)Cc2ccccc2)C1	3.0	10.0	·	·	·	·	·
NS(=O)(=O)c1ccc(NC(=O)Cc2cccs2)cc1	2.9	8.4	-0.6	-0.8	-12.9	-5.5	·
COc1ccc(-c2nc3ccccc3o2)cc1NC(=O)c1ccc(Br)o1	·	·	73.0*	-2.6	-10.1	1.1	-0.7
CCC(=O)Nc1ccc2c(c1)OC[C@@H](C)N(C(=O)Cc1cccnc1)C[C@@H](C)[C@@H](OC)CN(C)C2=O	1.3	-8.6	·	·	·	-8.6	·
O=C(COC(=O)c1ccc(S(=O)(=O)N2CCCCC2)cc1)Nc1ccccc1	-2.9	-15.9	20.7*	-2.3	9.1	0.6	2.1
CC(C)(C)OC(=O)NCc1ccc(NC(=O)c2nc[nH]c2C(=O)NCCNC(=O)c2[nH]cnc2C(=O)Nc2ccc(CNC(=O)OC(C)(C)C)cc2)cc1	·	·	40.4*	-8.9	-12.1	-5.2	2.1
Cc1cc(C)cc(NC(=O)Cn2nnc(C(=O)NCc3ccccc3Cl)c2N)c1	-0.6	-17.1	40.8*	8.1	-12.1	-1.6	0.4
Cc1ccc(NC(=O)COC(=O)c2cccc(N3C(=O)c4ccccc4C3=O)c2)cc1	-3.0	-1.2	49.9*	1.5	-20.1	-5.6	-2.2
COCC(=O)Nc1ccc2c(c1)C(=O)N(C)[C@@H]1CC[C@H](CC(=O)NCc3ccccc3Cl)O[C@@H]1CO2	1.1	·	·	·	·	-4.4	·
CC(=O)N(C)C[C@@H]1Oc2cc(-c3ccc(C)cc3)ccc2S(=O)(=O)N([C@@H](C)CO)C[C@H]1C	2.7	10.5	·	·	·	-7.0	·
O=C1[C@H]2[C@@H](c3ccc(F)cc3)N3C(=O)N(c4cccc(F)c4)C(=O)[C@@]3(Cc3ccccc3)[C@H]2C(=O)N1C1CCCCC1	-2.9	-6.2	1.0	14.3	-16.2	-9.5	·
CCN(Cc1ccccc1)S(=O)(=O)c1ccc(C(=O)N(CCCN(C)C)c2nc3c(F)cccc3s2)cc1	-4.0	-5.2	-7.1	-6.0	7.9	2.2	·
COc1ccc(-n2nc(C(=O)NCC(=O)Nc3cccc(Cl)c3)c3ccccc3c2=O)cc1OC	-2.0	-1.2	99.7*	3.9	-10.8	7.2	7.4
COc1ccccc1NC(=O)NNC(=O)COc1ccc2ccccc2c1	-0.1	0.2	20.9*	-0.3	-2.6	1.8	1.6
Cc1cccc(NC(=O)Cn2c(C)c(C#N)c3ccccc32)c1C	·	·	31.7*	-1.7	6.7	-1.1	-0.2
CC(=O)Nc1ccc2c(c1)C(=O)N(C)[C@@H]1CC[C@@H](CC(=O)NCc3ccc(Cl)cc3)O[C@H]1CO2	0.4	-23.1	·	·	·	1.1	·
O=C(C[C@H]1C[C@@H]2c3cc(NC(=O)c4cccnc4)ccc3O[C@@H]2[C@@H](CO)O1)NCCN1CCCCC1	-0.5	7.9	·	·	·	8.1	·
CC(=O)NC(=S)Nc1ccc(NC(=S)NC(=O)c2cccs2)cc1	1.8	-15.4	37.0*	-2.5	-6.4	5.0	2.6
C[C@@H]1CN([C@@H](C)CO)C(=O)c2cc(NC(=O)c3ccncc3)ccc2O[C@@H](C)CCCCO[C@H]1CN(C)Cc1ccncc1	-1.2	-14.8	·	·	·	3.9	·
Cc1cc(O)cc2c(=O)c3ccccc3sc12	-2.0	2.4	-10.7	1.2	6.1	·	·
Cc1ccc(C)c(CN2C(=O)c3ccccc3S(=O)c3ccc(C(=O)NCCCN4CCCC4)cc32)c1 (stereo unspecified)	-2.6	49.1	25.4*	-8.6	-21.2	-5.5	3.5
CNc1c(NS(=O)(=O)c2ccc(Br)cc2)c(=O)oc2ccccc12	-2.5	-9.9	98.7*	1.7	-7.4	13.2	-0.2
C[C@@H]1CCCCO[C@H](CN(C)C(=O)c2ccncc2)[C@H](C)CN([C@H](C)CO)C(=O)c2cc(NC(=O)c3ccccc3)ccc2O1	0.5	1.9	·	·	·	3.0	·
CCn1c2ccc(C)cc2c2nnc(SCCN3CCOCC3)nc21	4.8	-16.1	-28.3	-1.7	2.8	·	·
SMILES	F508del corr	RAD52 anneal inh	dFosB act-1	Glyco luc inh	PvdQ acylase	RAD54 inh	dFosB act-2
COc1cccc(C2c3[nH]c4ccccc4c3C[C@H]3C(=O)N(C4CC4)CC(=O)N23)c1 (stereo partly specified)	2.2	-11.0	-6.9	0.8	-13.9	-13.2	·
Cn1c(NCCN2CCCC2)nc2cc(-c3cccc(C(F)(F)F)c3)sc2c1=O	·	40.3	·	-0.8	·	25.3	·
Cc1cccc(N2CCN(C(=S)Nc3ccc4nc(N5CCN(C)CC5)cc(C)c4c3)CC2C)c1 (stereo unspecified)	-17.7	31.1	-5.9	20.1	7.1	·	·
COc1ccc(NC(=O)Nc2ccc3c(c2)C(=O)N([C@H](C)CO)C[C@H](C)[C@@H](CN(C)Cc2ccccc2)OCCCC[C@@H](C)O3)cc1	-2.2	19.7	·	·	·	8.1	·
COc1ccc(/C=N/NC(=O)c2ccc(COc3ccccc3Cl)o2)cc1	·	9.0	28.1*	0.6	-12.5	18.9	8.0
CCCOc1ccc(C2c3c(oc4cc(C)c(C)cc4c3=O)C(=O)N2CCCN(C)C)cc1OCC (stereo unspecified)	-0.1	4.9	14.5	1.2	-12.2	6.2	·
Cc1ccc(CCNC(=O)c2cc(-c3ccncc3)nc3ccc(S(=O)(=O)N4CCOCC4)cc23)cc1	-3.8	-22.1	29.6*	-0.7	10.1	3.8	2.3
C[C@H]1CN([C@@H](C)CO)C(=O)c2cc(C#CCc3ccccc3)cnc2O[C@@H]1CN(C)Cc1ccc(C(=O)O)cc1	-0.3	-21.0	·	·	·	-1.1	·
Cc1cccc(NC(=O)CCCn2c(=S)[nH]c3ccccc3c2=O)c1	-4.3	4.8	24.9*	7.5	-8.5	-3.3	1.4
Cc1ccc(NC(=O)COC(=O)c2ccc(S(=O)(=O)N3CCCCC3)cc2)cc1	1.2	-0.4	1.6	1.2	-3.8	-8.3	·
O=C(CSc1nnc(NC(=O)c2ccco2)s1)NC1CCCCC1	·	·	21.8*	1.4	-4.8	-10.0	6.8
CC(C)NC(=O)Nc1ccc2c(c1)C(=O)N([C@@H](C)CO)C[C@H](C)[C@@H](CN(C)CC1CCCCC1)O2	0.3	2.6	·	·	·	7.2	·
COCCCNC(=O)c1cc2c(=O)n(C)c3ccccc3c2n1C	0.5	-21.0	-17.3	15.0	0.7	13.9	·
CCOc1ccc(NC(=O)c2nnn(CC(=O)Nc3ccccc3OC)c2N)cc1	·	·	4.2	0.5	-8.7	-2.5	·
